Measurements reported in PubChem BioAssay AID1851 (National Center for Advancing Translational Sciences (NCATS), 2009).
In all, about 16,000 compounds went through this assay and about 5,100 (32%) were called active. Inconclusive results (about 25%) are left out. The call rests on the fitted dose curve; in most records, active means well fitted curve in the direction sought with a large enough effect; inconclusive means small, poorly fitted or top-dose-only effect, or effect the other way; inactive means no such curve, though single readings can be large or run the other way. The list shows a part of the results.

Target: Cytochrome P450 3A4 (Homo sapiens) (UniProt P08684)
Assay: Cytochrome panel assay with activity outcomes
Conditions: recombinant CYP, pro-luciferin dealkylation, luminescence, p450-cyp3a4; series mostly up to 57.1 µM; activity, negative = inhibition: at the top concentration
On the % scale 0 is the no-effect control and ±100 the full control effect.

Cytochrome P450 3A4 (Homo sapiens), sequence (P08684 whole entry, looked up): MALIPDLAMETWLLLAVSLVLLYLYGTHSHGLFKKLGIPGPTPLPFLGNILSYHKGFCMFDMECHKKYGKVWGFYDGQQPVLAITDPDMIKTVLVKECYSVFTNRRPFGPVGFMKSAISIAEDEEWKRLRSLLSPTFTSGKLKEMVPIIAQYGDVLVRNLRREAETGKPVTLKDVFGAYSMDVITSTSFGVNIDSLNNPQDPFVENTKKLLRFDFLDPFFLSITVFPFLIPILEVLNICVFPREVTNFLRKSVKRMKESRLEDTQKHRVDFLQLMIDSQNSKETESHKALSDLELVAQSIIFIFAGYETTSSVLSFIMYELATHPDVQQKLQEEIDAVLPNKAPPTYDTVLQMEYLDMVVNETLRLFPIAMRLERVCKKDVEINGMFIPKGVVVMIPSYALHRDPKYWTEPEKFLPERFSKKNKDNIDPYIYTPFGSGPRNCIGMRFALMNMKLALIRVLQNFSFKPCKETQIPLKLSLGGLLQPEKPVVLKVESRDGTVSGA

activity, negative = inhibition, inactive:
Cc1cc2c(ncn2Cc2ccccc2)c([N+](=O)[O-])c1C 25%
Cc1cc(C)cc(Oc2nn[nH]n2)c1 -23.8%
O=C(NC(N1CCCC1)C(Cl)(Cl)Cl)c1ccccc1 (configuration not stated) -21.3%
N#Cc1c(-c2ccccc2)nc2n(c1=O)CCS2 -1.65%
Cn1cc(C(=O)OCC2CCN(CCNS(C)(=O)=O)CC2)c2ccccc21 -3.41%
O=C(NN1C(=O)c2ccccc2C1=O)C1CCCCC1 -9.94%
O=C(Cc1ccc2c(c1)CCCC2)Nc1ccccc1Br -11.4%
Clc1ccc2oc(-c3cccnc3)nc2c1 -3.98%
COC(=O)COc1ccsc1C(=O)OC -5.82%
CN(C)C(=O)c1ccc(-c2ccc3ncnc(NC4CCNCC4)c3c2)cc1 -8.67%
COCC(C)NCc1cccc(C)c1 (configuration not stated) 1.77%
CCCCNC(=O)C1CC(=O)N(CCC(C)C)C1 (configuration not stated) 0.276% [at 11.4 µM]
O=c1onc(-c2cccs2)n1Cc1ccccc1 0.721%
CC1=N[C@@](C)(COC(=O)[C@]2(C)N[C@](C)(CO)CO2)COC1=O -22.8% [at 11.4 µM]
O=C1C=C[C@@H](O)[C@H]2[C@@H]3C(=O)N(c4cccc(Oc5ccccc5)c4)C(=O)[C@@H]3CC[C@H]12 -11.6% [at 11.4 µM]
CCCCN(C)C(=O)c1coc(=O)c2ccccc12 -9.54%
CC(C)(C)NC(=O)CSC(=Nc1ccc(F)cc1)NC#N -11.3% [at 2.29 µM]
CCOc1c2ccc(C(=O)NCc3ccc(OC(F)(F)F)cc3)cc2nn1C 16.7% [at 2.29 µM]
O=C(C[n+]1cccc(NC(=O)c2ccccc2)c1)c1ccc(NC(=O)c2ccccc2)cc1 9.66% [at 2.29 µM]
COc1ccc(NC(=O)C(c2ccc(OC)cc2)N(C)C(=O)CNC(C)=O)cc1 (configuration not stated) -11.9%
COC(=O)N1CCC2(CC1)CN(c1cccc(-c3ccccc3)c1)C2 4.17%
O=C(CCCc1ccccn1)c1ccccc1 -27.1% [at 11.4 µM]
Cc1[nH]c2ccccc2c1/C=C/c1cc[n+](C)cc1 -9.6%
COC(=O)N1CCC2(CC1)CCN(c1ccncc1)CC2 -26.8%
CCc1c(O)nc2sc3ccccc3n2c1=O -8.69%
Cc1sc(NC(=O)C2CCCCC2C(=O)O)c(C(N)=O)c1C (configuration not stated) 14.4% [at 2.29 µM]
CC(C)NC(=O)N1CC2(CCN(C(=O)c3ccco3)CC2)C1 -0.152%
O=C(O)Cc1cc(Cl)ccc1O -2.24% [at 11.4 µM]
CC1=C(C#N)C(NC(=O)C2CCCCC2)(C(F)(F)F)C(=O)N1 (configuration not stated) -17.3%
CCc1nnc(NC(=O)C2CCN(C(=O)NC3CCCCC3)CC2)s1 -25.1%
Nc1nc(N)c(N=Nc2ccc(C(=O)O)c(O)c2)c(N)n1 -18% [at 11.4 µM]
NC(N)=NNC(=O)C(=O)O -1.33% [at 11.4 µM]
Cc1[nH]n(-c2ccc(S(=O)(=O)O)cc2)c(=O)c1N=Nc1ccccc1 1.46% [at 11.4 µM]
CCCCNC(=O)CN1C(=O)NC2(CCCc3ccccc32)C1=O (configuration not stated) -10.6%
COC(=O)C1=C(C)C(c2ccc(OC)cc2)NC(=S)N1 (configuration not stated) -11.5% [at 2.29 µM]
CCOC(=O)C[C@@H](C(=O)OCC)[C@@H]1CCCCC1=O -10.4% [at 11.4 µM]
CC(C)C(=O)Nc1ccc(C(=O)NNC(=O)CCCOc2ccc(Cl)cc2Cl)cc1 -17.2%
Cc1ccccc1C(=O)NC(C)c1ccc2c(c1)CCCC2 (configuration not stated) -17.3%
Cc1cc(=O)oc2cc(O)c(CN(C)CC(=O)O)cc12 -2.73% [at 11.4 µM]
C[N+]1(C)CCC(=C(c2ccccc2)c2ccccc2)CC1 -28% [at 25.6 µM]
Cc1ccc(NC(=O)C2CCN(S(=O)(=O)c3c(C)n[nH]c3C)CC2)nc1 -20.6%
CC(C)(C)c1onc(OCP(=O)(O)O)c1C[C@@H](N)C(=O)O -6.88%
Cn1cc(C(=O)c2ccc(Cl)cc2Cl)cc1C(=O)O 24.4%
CCOc1ccccc1NC(=O)C(=O)NCC1CCCN1CC (configuration not stated) -6.39%
CCSc1nnc(-c2ccccc2NC(C)=O)c(=O)[nH]1 13.7%
CSC(N)=NCCC[C@@H](N)C(=O)O -22.9%
COc1ccc(C(=O)NC(CO)c2nnc(SCc3ccc(Cl)c(Cl)c3)n2C)cc1 (configuration not stated) -5.47% [at 2.29 µM]
O=[N+]([O-])c1cc(Cc2cc([N+](=O)[O-])c3cccnc3c2O)c(O)c2ncccc12 -19.6% [at 11.4 µM]
O=C(O)CC1(CC(=O)O)Nc2ccccc2SC1=O -8.21% [at 11.4 µM]
Cc1ccc(C(CC(=O)c2ccco2)SCCO)cc1 (configuration not stated) -23.2%
CC(=O)NCCNc1ncnc2ccc(-c3ccoc3)cc12 -28.8%
C[n+]1ccc(/C=C/c2ccc(Br)cc2)cc1 -7.44%
Cc1nn(Cc2ccc([N+](=O)[O-])cc2)c(=O)n1-c1cccc(F)c1 4.03%
Cc1ccc(S(=O)(=O)NC(=O)c2cccn2C)cc1 20.6%
C/C(=N\NC(=O)c1cccc(C)c1)c1cccc(NC(=O)c2ccco2)c1 -7.23% [at 2.29 µM]

AC50, inactive:
CCOC(=O)c1[nH]c2ccc(Cl)cc2c1-c1ccccc1

AC50, active:
CC12COC3(C(=O)Nc4nccs4)CC1CCC32C (configuration not stated) 14.1 µM
COn1c(SCc2ccc(C)cc2C)nc2ccccc2c1=O 12.6 µM
O=C1CCCN1CC(CN1CCOCC1)Sc1nnnn1-c1ccccc1 (configuration not stated) 15.8 µM
Cc1ccc2oc(-c3cccc(NC(=S)NC(=O)/C=C/c4ccco4)c3)nc2c1 1 µM
Cc1ccccc1-c1ccc2ncnc(NCc3cccs3)c2c1 3.98 µM
COc1ccc(-c2cnnc(CCCn3ccnc3-c3ccccc3)n2)cc1 6.31 µM
C=CCNC(=S)Nc1ccc2nc(C)c(C)nc2c1 15.8 µM
Cc1c(NC(=O)CSc2nnc3c4ccccc4n(CCc4ccccc4)c3n2)c(=O)n(-c2ccccc2)n1C 10 µM
C[C@]1(c2ccccc2)O[C@@H]2C[C@@H]3[C@@H]4CCC5=CC(=O)C=C[C@@]5(C)[C@]4(F)[C@H](O)C[C@]3(C)[C@@]2(C(=O)CO)O1 3.16 µM
COC(=O)c1cc(Br)c(=O)n(CCc2ccc(O)cc2)c1 15.8 µM
Cc1ccc(-n2c(N)c(C(=O)NCc3ccco3)sc2=S)cc1 25.1 µM
Cc1cc(C)nc(Nc2n[nH]c(COc3ccc4ccccc4c3)n2)n1 5.01 µM
CCC(=O)NC(=S)Nc1ccc(NC(=O)COc2ccc(Cl)cc2Cl)cc1 12.6 µM
CCc1nnc(NC(=O)CSc2nc3cc4c(cc3cc2C)OCCO4)s1 14.1 µM
CCC(C)(C(=O)NC1CCCC1)N(C(=O)c1ccccn1)c1ccccc1 (configuration not stated) 5.01 µM
O=[N+]([O-])c1cc(C(F)(F)F)ccc1NCCCCNS(=O)(=O)c1ccc2ccccc2c1 14.1 µM
O=C(CSc1nnc(-c2ccccc2)n1-c1ccccc1)c1cccs1 7.08 µM
O=c1c2cc(Br)ccc2[nH]c(=S)n1Cc1cccnc1 0.398 µM
Cc1cnc(CNc2ncncc2-c2ccccc2CN(C)C)cn1 3.16 µM
COc1cccc(-c2cncnc2NCCc2c[nH]c3ccc(OC)cc23)c1 0.501 µM
O=C(CN(Cc1ccco1)C(=O)c1ccccc1)Nc1ccc(Cl)c(Cl)c1 17.8 µM
Cc1ccc(C)c(NC(=O)Cn2nnc(C(=O)Nc3c(C)cccc3C)c2N)c1 12.6 µM
COc1ccc(CNc2cc(-c3cccnc3)ncn2)c(OC)c1 1.58 µM
c1ccc(Nc2ncnc3ccc(-c4ccc5c(c4)OCO5)cc23)cc1 2.51 µM
COc1cccc(Cn2c(=O)c(-c3cccs3)nc3cnc(N4CCNCC4)nc32)c1 15.8 µM
O=C(CS(=O)c1cccc(C(F)(F)F)c1)Nc1ccccc1Cl (configuration not stated) 7.94 µM
Cc1ccc(C2NC(c3ccc(C)cc3)C(C)C(=NO)C2C)cc1 (configuration not stated) 14.1 µM
COc1ccccc1/C=N/NC(=O)CC(=O)Nc1ccc(Cl)c(Cl)c1 7.94 µM
N#CC(c1ccc(Cl)cc1)(c1ncc(C(F)(F)F)cc1Cl)N1CCOCC1 (configuration not stated) 12.6 µM
COc1ccccc1-c1nccc(NCc2cccc(C)c2)n1 6.31 µM
CC(=O)Nc1ccc(S(=O)(=O)NC(CC(=O)NCCC2=CCCCC2)C(C)C)cc1 (configuration not stated) 15.8 µM
COc1cc(/C=C(/NC(=O)c2ccccc2)C(=O)Nc2ccccc2)c([N+](=O)[O-])cc1OC 0.794 µM
Cn1c(SCC(=O)Nc2ccccc2)nc(O)cc1=O 3.55 µM
COc1cccc(-c2cc(C(F)(F)F)nc(N3CCOCC3)n2)c1 28.2 µM
CS(=O)(=O)Nc1cccc(-c2cncnc2NCc2cccnc2)c1 1 µM
COc1ccc(-c2nnc(SCc3cccc(C)c3)n2N)cc1 10 µM
COc1ccc(-n2c(=O)c(C)nc3cnc(Oc4ccccc4)nc32)cc1 15.8 µM
COc1ccccc1-c1cncnc1Nc1ccc(F)cc1 0.158 µM
COc1cccc(Nc2ncc3nc(C)c(=O)n(-c4ccccc4)c3n2)c1 15.8 µM
C=CCNc1nc(Cl)nc(Nc2ccc(OC)cc2)n1 14.1 µM
COc1ccc(Nc2cc(=O)n(C3CCCCC3)c(=O)[nH]2)c(OC)c1 12.6 µM
